Experimental findings from ChEMBL document CHEMBL4513141, “CO-ADD screening of NIH (USA) - Clinical Collection” (2021) are described below.

The Inhibition is the drop in the measured response relative to a control, in per cent.

The structures appear in SMILES notation. Results with a measured potency or affinity are listed apart.

For one experiment, the system named is Candida albicans. To be noted: 20 µM.
Regarding `CCCN1CCCC[C@H]1C(=O)Nc1c(C)cccc1C.Cl` [ROPIVACAINE HYDROCHLORIDE], the Inhibition was found to be 3.24%.

With `NNC(=O)c1ccncc1` [ISONIAZID], the Inhibition stood at 3.95%.

In the case of `Br.CN(C)CCCC1(c2ccc(F)cc2)OCc2cc(C#N)ccc21` (centres undefined) [CITALOPRAM HYDROBROMIDE], the Inhibition was 2.48%.

As to `CC(C)NCC(O)c1ccc(NS(C)(=O)=O)cc1.Cl` (centres undefined) [SOTALOL HYDROCHLORIDE], the Inhibition is 5.09%.

For `Cc1nc(=O)c2cc(CN(C)c3ccc(C(=O)N[C@@H](CCC(=O)O)C(=O)O)s3)ccc2[nH]1` [RALTITREXED], the Inhibition was determined as 2.26%.

Consider `CCN1CCC[C@H]1CNC(=O)c1c(O)c(Cl)cc(Cl)c1OC` [RACLOPRIDE], for which the Inhibition came to 2.44%.

Another experiment deals with Cryptococcus neoformans. Particulars: Concentration 20 uM; ASSAY_TEST Inhibition of Fungal Growth; detection method Resazurin; Absorption (OD600-OD570); plate type 384well; NBS; CORNING #3640. (In general: Resazurin is reduced to fluorescent resorufin, in cell work by metabolically active cells.)
Consider `COc1ccc(/C=C/C(=O)Nc2ccccc2C(=O)O)cc1OC`, for which the Inhibition was 4.45%.

In the case of `CC(=O)NS(=O)(=O)c1ccc(N)cc1` [SULFACETAMIDE], the Inhibition was 0.24%.

For the compound `CCc1nn(CCCN2CCN(c3cccc(Cl)c3)CC2)c(=O)n1CCOc1ccccc1.Cl` [NEFAZODONE HYDROCHLORIDE], the Inhibition is listed as -2.69%.

With `COc1cc2nc(N3CCN(C(=O)C4COc5ccccc5O4)CC3)nc(N)c2cc1OC` (centres undefined) [DOXAZOSIN], the Inhibition is 2.35%.

Turning to `CC(=O)O[C@]1(C(C)=O)CC[C@H]2[C@@H]3C=C(C)C4=CC(=O)CC[C@]4(C)[C@H]3CC[C@@]21C` [MEGESTROL ACETATE], the Inhibition was -0.12%.

On to `COc1cc([C@@H]2c3cc4c(cc3[C@@H](O[C@@H]3O[C@@H]5CO[C@@H](C)O[C@H]5[C@H](O)[C@H]3O)[C@H]3COC(=O)[C@H]23)OCO4)cc(OC)c1O` [ETOPOSIDE], for which the Inhibition is -6.14%.

Regarding `Cl.Clc1ccccc1CN1CCc2sccc2C1` [TICLOPIDINE HYDROCHLORIDE], the Inhibition was -6.79%.

With `CC(C)[N+](C)(CCOC(=O)C1c2ccccc2Oc2ccccc21)C(C)C.[Br-]` [PROPANTHELINE BROMIDE], the Inhibition is -1.43%.

For `CC1=C(/C=C/C(C)=C/C=C/C(C)=C/C(=O)O)C(C)(C)CCC1` [TRETINOIN], the Inhibition is on record as -0.54%.

`Nc1ccn([C@@H]2CS[C@H](CO)O2)c(=O)n1` [LAMIVUDINE]: the Inhibition is on record as -7.82%.

On to `CCN1CC(CCN2CCOCC2)C(c2ccccc2)(c2ccccc2)C1=O.Cl` (centres undefined), for which the Inhibition was -0.87%.

In the case of `O=C1N=C([O-])NC1(c1ccccc1)c1ccccc1.[Na+]` [PHENYTOIN SODIUM], the Inhibition is given as 1.23%.

As to `CNC(=C[N+](=O)[O-])NCCSCc1csc(CN(C)C)n1` [NIZATIDINE], the Inhibition is given as -0.19%.

Regarding `Cl.Nc1nc2ccc(OC(F)(F)F)cc2s1`, the Inhibition is -9.1%.

In the case of `CC(C)NCC(O)COc1ccc(CCOCC2CC2)cc1.Cl` (centres undefined) [BETAXOLOL HYDROCHLORIDE], the Inhibition is given as -9.53%.

For `CCc1cccc2c3c([nH]c12)C(CC)(CC(=O)O)OCC3` (centres undefined) [ETODOLAC], the Inhibition is -2.08%.

Turning to `Nc1ccc(S(=O)(=O)c2ccc(N)cc2)cc1` [DAPSONE], the Inhibition worked out at 0.91%.

Regarding `O=C(O)COCCN1CCN([C@H](c2ccccc2)c2ccc(Cl)cc2)CC1` [LEVOCETIRIZINE], the Inhibition was found to be 0.71%.

Take `Cc1ncc([N+](=O)[O-])n1CC(C)O` (centres undefined) [SECNIDAZOLE]: the Inhibition came to 0.36%.

In the case of `Cn1cnc([N+](=O)[O-])c1Sc1ncnc2[nH]cnc12` [AZATHIOPRINE], the Inhibition was -6.38%.

With `Nc1nc(O)c2ncn(CCC(CO)CO)c2n1` [PENCICLOVIR], the Inhibition is listed as -9.17%.

In the case of `OCCN1CCN(CCCN2c3ccccc3Sc3ccc(Cl)cc32)CC1` [PERPHENAZINE], the Inhibition was found to be 23.91%.

For the compound `CN(C)CCCN1c2ccccc2CCc2ccc(Cl)cc21.Cl` [CLOMIPRAMINE HYDROCHLORIDE], the Inhibition is reported as -9.01%.

As for `O=C(O)c1cccnc1` [NIACIN], the Inhibition is -3.83%.

For `C[C@]12C=CC(=O)C=C1CC[C@@H]1[C@@H]2[C@@H](O)C[C@@]2(C)[C@H]1CC[C@]2(O)C(=O)COC(=O)CCC(=O)[O-].[Na+]` [PREDNISOLONE SODIUM SUCCINATE], the Inhibition was 1.35%.

As for `CNCC(O)c1ccc(O)c(O)c1` (centres undefined) [RACEPINEPHRINE], the Inhibition is on record as -0.68%.

Regarding `COCCCC/C(=N\OCCN)c1ccc(C(F)(F)F)cc1.O=C(O)/C=C\C(=O)O` [FLUVOXAMINE MALEATE], the Inhibition is -8.17%.

Consider `Cl.OC(CCN1CCCC1)(c1ccccc1)C1CCCCC1` (centres undefined) [PROCYCLIDINE HYDROCHLORIDE], for which the Inhibition was -10.03%.

Consider `Cc1cccc(CCN2CCC(C(=O)c3ccc(NS(C)(=O)=O)cc3)CC2)n1.Cl.Cl`, for which the Inhibition is recorded as -8.23%.

For the compound `CC(=O)OCC(=O)[C@@]1(O)CC[C@H]2[C@@H]3CCC4=CC(=O)CC[C@]4(C)[C@H]3C(=O)C[C@@]21C` [CORTISONE ACETATE], the Inhibition is listed as -0.31%.

`COc1ccc2cc(CCC(C)=O)ccc2c1` [NABUMETONE]: the Inhibition is listed as -7.4%.

For `COc1ccccc1N1CCN(CC(O)COc2cccc3ccccc23)CC1` (centres undefined) [NAFTOPIDIL], the Inhibition worked out at 1.21%.

On to `CCCN1CCCC[C@H]1C(=O)Nc1c(C)cccc1C.Cl` [ROPIVACAINE HYDROCHLORIDE], for which the Inhibition is -6.59%.

Consider `NNC(=O)c1ccncc1` [ISONIAZID], for which the Inhibition was -3.6%.

On to `Br.CN(C)CCCC1(c2ccc(F)cc2)OCc2cc(C#N)ccc21` (centres undefined) [CITALOPRAM HYDROBROMIDE], for which the Inhibition is recorded as -12.2%.

For `CC(C)NCC(O)c1ccc(NS(C)(=O)=O)cc1.Cl` (centres undefined) [SOTALOL HYDROCHLORIDE], the Inhibition stood at 3.23%.

Take `Cc1nc(=O)c2cc(CN(C)c3ccc(C(=O)N[C@@H](CCC(=O)O)C(=O)O)s3)ccc2[nH]1` [RALTITREXED]: the Inhibition was -0.58%.

For `CCN1CCC[C@H]1CNC(=O)c1c(O)c(Cl)cc(Cl)c1OC` [RACLOPRIDE], the Inhibition is given as 1.03%.
